Several values for one entry are separate records, joined by “and”; a condition that tells them apart may be missing. Equal entries are not always repeated. ± gives the standard deviation of the averaged measurements.
Tests used:
Conditions in all cases: concentration: 10 µM; 24 h
HCC1569 [1] = test: cell number relative to DMSO (% of DMSO); higher = more cells (less growth inhibition / toxicity)
Outline: (§1)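 In 384-well plates holding 800 HCC1569 or TDF cells per well in RPMI with 10% FBS, compounds were tested at 10 µM for 24 h at 37 °C in triplicate. Fixation used 3.7% formaldehyde. Staining used a rabbit anti-H1.0 antibody with an AlexaFluor 647 secondary, plus DAPI. Each value, H1.0 nuclear intensity or cell number, is a median of replicates shown as percent of the plate control, and HCC1569 values were smoothed for positional effects.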

TDF [2] = test: as above
Outline: as §1

TDF [3] = test: H1.0 immunofluorescence intensity relative to DMSO (% of DMSO); higher = stronger H1.0 induction, active = 120 or more
Outline: as §1

HCC1569 [4] = test: H1.0 immunofluorescence intensity relative to DMSO (% of DMSO); higher = stronger H1.0 induction, active = 140 or more
Outline: as §1
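Throughout, for H1.0 immunofluorescence intensity relative to DMSO: TDF is a line of transformed human dermal fibroblasts of mesenchymal origin.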
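Throughout, for cell number relative to DMSO: TDF denotes transformed human dermal fibroblasts of mesenchymal origin.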

| Structure (SMILES) | cell number (HCC1569 [1]) | cell number (TDF [2]) | H1.0 immunofluorescence intensity (TDF [3]) | H1.0 immunofluorescence intensity (HCC1569 [4]) |
| --- | --- | --- | --- | --- |
| O=C(O)CCCC=CCC=CC=CC(O)CC=CCCCCCO (stereo not given) | 101 | 92.6 | 98.3 (inactive) | 101 (inactive) |
| O=C(C=Cc1ccc(O)cc1)CC(=O)C=Cc1ccc(O)cc1 [Bis demethoxycurcumin] | 83.7 | 95.1 | 96 (inactive) | 94.4 (inactive) |
| Cn1cc(C2=C(c3ccc(Cl)cc3Cl)C(=O)NC2=O)c2ccccc21 | 86.2 and 92.3 | 100 and 111 | 104 (inactive) and 105 (inactive) | 158 (active) and 136 (inactive) |
| CC(=O)NC(C(=O)O)C(C)(C)SN=O (stereo not given) [S-Nitroso-N-acetylpenicillamine] | 105 | 109 | 90.5 (inactive) | 96.7 (inactive) |
| Cc1c(CC(C)(C)C(=O)O)n(Cc2ccc(Cl)cc2)c2ccc(F)cc12 | 107 | 86.5 | 105 (inactive) | 99.6 (inactive) |
| S=c1ccss1 [1,2-Dithiole-3-thione] | 101 | 103 | 89.6 (inactive) | 99.4 (inactive) |
| CCC(=O)N1CCN(C(=O)c2ccccc2)CC1 | 106 | 111 | 94.2 (inactive) | 89.3 (inactive) |
| CN(C)CCN1C(=O)c2ccccc2N(C)c2ccccc21 [Dibenzepine] | 102 | 112 | 97.7 (inactive) | 111 (inactive) |
| Cl.N=C(N)c1ccccc1 [Benzamidine hydrochloride] | 100 | 103 | 94 (inactive) | 85.3 (inactive) |
| Cl.O=S(=O)(c1cccc2c(Cl)cccc12)N1CCCNCC1 | 99 and 96.6 | 104 | 103 (inactive) and 93.2 (inactive) | 105 (inactive) and 97.4 (inactive) |
| CC1COc2c(N3CCN(C)CC3)c(F)cc3c(=O)c(C(=O)O)cn1c23 (stereo not given) [Ofloxacin] | 101.5 ± 0.68 | 101 ± 5.3 | 95 (inactive) | 96.5 (inactive) |
| O=C(CCc1ccc(O)cc1)c1c(O)cc(O)cc1OC1OC(CO)C(O)C(O)C1O (stereo not given) [Phlorizine] | 101 | 99.3 | 102 (inactive) | 97.1 (inactive) |
| COc1ccc(CCNCC(O)c2ccc(O)cc2)cc1OC (stereo not drawn) [R(-)-Denopamine] | 100 | 103 | 93.5 (inactive) | 105 (inactive) |
| C[N+](C)(C)CCCCCC[N+](C)(C)C.[Br-].[Br-] [Hexamethonium bromide] | 104 | 103 | 98.5 (inactive) | 102 (inactive) |
| CC(C)NCC(O)c1ccc(O)c(O)c1.Cl (racemic) | 104 | 94 | 97.4 (inactive) | 99 (inactive) |

From the supplement of paper PMC7156485
